NADH coupling: inhibitors of PK/LDH coupling enzymes, profiling panel, artefact control, biochemical, MLSMR library; AID 774, 2007; actives 0.02% (n = 65,000); IC50, µM (top dose mostly 10 µM), for inactives: top-dose inhibition; coupled PK/LDH NADH assays, four targets;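 active = single-dose screening hits from any of four coupled enzyme assays that gave an IC50 when retested across doses; inconclusive = no clear call, values can overlap the other calls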;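 note: the DPM-DC format reads NADH fluorescence rather than 340 nm absorbance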
MKP-1 inh: MKP-1 phosphatase inhibitors, primary screen, biochemical, in vitro. recombinant MKP-1, OMFP hydrolysis fluorescence. inhibition, %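 (compounds tested at a single concentration somewhere between 10 and 100 µM)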. actives 0.15% (n = 65,000). AID 374, 2006;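 active = inhibition above about 50%, limit read from the data; inconclusive = inhibition over screen mean plus 3 SD, below that limit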;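 note: 0% = DMSO max control wells and 100% = wells with enzyme stopped by NaOH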
Cdc25B inh: inhibitors of Cdc25B phosphatase catalytic domain, primary screen, biochemical, OMFP fluorescence. recombinant Cdc25B, OMFP fluorescence Ex485/Em525. inhibition, %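 (compounds tested at 10 µM final in the well)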. actives 0.1% (n = 65,000). AID 368, 2006; in the data active = inhibition above about 50%
Target sequence (P30305 whole entry, looked up, the tested form may be a part): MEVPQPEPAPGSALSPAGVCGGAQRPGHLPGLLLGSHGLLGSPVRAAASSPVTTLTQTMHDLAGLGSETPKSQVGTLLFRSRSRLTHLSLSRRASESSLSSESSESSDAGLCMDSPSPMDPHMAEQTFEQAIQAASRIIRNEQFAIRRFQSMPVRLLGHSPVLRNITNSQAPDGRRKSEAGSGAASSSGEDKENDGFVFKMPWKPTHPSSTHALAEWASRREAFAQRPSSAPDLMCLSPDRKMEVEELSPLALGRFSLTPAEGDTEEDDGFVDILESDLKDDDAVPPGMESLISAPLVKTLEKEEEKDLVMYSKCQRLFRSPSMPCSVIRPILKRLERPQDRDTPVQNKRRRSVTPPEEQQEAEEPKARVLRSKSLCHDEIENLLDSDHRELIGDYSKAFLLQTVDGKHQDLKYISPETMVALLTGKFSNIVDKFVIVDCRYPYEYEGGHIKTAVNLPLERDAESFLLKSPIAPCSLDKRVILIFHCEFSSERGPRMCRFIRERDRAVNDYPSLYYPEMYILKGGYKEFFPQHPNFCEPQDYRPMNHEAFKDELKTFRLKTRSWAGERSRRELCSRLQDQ
Fluor 339 460: intrinsic fluorescence of library compounds, ex339/em460 – biochemical, MLSMR library, data from DPM-DC assay, artefact control, profiling panel | fluorescence fold increase at 10 µM | AID 709, 2007 | compound autofluorescence, ex339/em460 nm, NADH buffer; active compounds read high; 1 = no-compound wells, NADH background | actives 5.5% (n = 65,000);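 active = at 10 µM, mean starting fluorescence two-fold or more over control wells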;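 note: signal is the first read of a kinetic run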
Abs 340nm: compound light absorbance at 340 nm, profiling panel, artefact control, biochemical, MLSMR library, data from PS, PMK, MK assays | compound absorbance at 340 nm, fold over control | 65,000 tested, under 10 active | fold change at 10 µM;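 active = at 10 µM dose, initial 340 nm absorbance at least 2 fold that of control wells; inactive = change under 2 fold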;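 note: initial absorbance extrapolated from kinetic A340 decline of NADH oxidation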
Hsp90 block: tumor Hsp90 inhibitors, primary screen, cell lysate, fluorescence polarization, NCI-N417 lysate; AID 429, 2006; Cy3B-geldanamycin FP displacement; actives 0.35% (n = 64,000); Heat shock protein HSP 90-alpha (Homo sapiens), P07900; inhibition, % at 30 µM;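 active = inhibition above 50%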;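 note: 0% = tracer plus lysate wells and 100% = tracer alone without lysate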
Active calls of the source: *; ? = inconclusive; . = no result given. Rows were chosen to be rich in hits. Some 5.7% of all compounds tested hit in one or more screens of this group.

SMILES | NADH coupling | MKP-1 inh | Cdc25B inh | Fluor 339 460 | Abs 340nm | Hsp90 block
O=C(Cn1cnnn1)OCC(=O)c1ccc(Cl)s1 | 9.0% | 14.9 | 2.8 | 2.3* | 1.02 | -11.7
O=c1c(-c2ccc(Br)cc2)coc2c(CN3CCOCC3)c(O)ccc12 | 4.0% | 13.6 | 2.1 | 2.97* | 1.06 | 0.8
O=c1oc2ccccc2cc1-c1cn2cccnc2n1 | 20.0% | -19.9 | -7.6 | 3.6* | 1.17 | -5.3
CC(=O)Nc1nc(CC(C)C)cc(-c2ccco2)c1C#N | 7.0% | -2.7 | -5.9 | 2.27* | 1.11 | 1.3
COCC(C)NC(=O)c1ccccc1OC(C)=O (configuration not stated) | 10.0% | 3.2 | 4.0 | 2.03* | 1.01 | -7.7
CCOC(=O)c1oc2nc3c(cc2c1N)COC(C)(C)C3 | 13.0% | -12.0 | -0.2 | 2.79* | 1.07 | -3.7
COc1cc(-c2nnc(-c3ccco3)o2)ccc1OCc1ccccc1 | 11.0% | 6.5 | 2.3 | 3.56* | 1.06 | -3.9
COCCn1cc(C(=O)NCc2cccs2)c2c3ccccc3n(C)c2c1=O | 15.0% | 31.0 | -18.7 | 3.47* | 1.03 | -2.7
CCNC(=O)NC(=O)CSc1ccc(NC(C)=O)cc1 | 4.0% | 14.7 | -11.0 | 1.02 | 1.01 | -1.0
CCN(Cc1cc2cc(C)ccc2[nH]c1=O)C(=O)c1cccc(OC)c1 | 9.0% | -4.5 | -2.9 | 1.65 | 1.04 | -1.8
Cc1occc1-c1nnc(SCC(=O)Nc2nccs2)n1CCc1ccccc1 | 12.0% | 15.6 | 2.9 | 2.11* | 1.03 | -4.2
Cc1ccc(C(=O)c2coc3ccc(O)c(CN4CCN(C)CC4)c23)cc1 | 2.0% | 20.1 | -0.5 | 1.04 | 1.03 | -4.7
CCOC(=O)N1CCC(N2C(=O)c3ccccc3C2Nc2cc(C(=O)OC)cc(C(=O)OC)c2)CC1 (configuration not stated) | 0.0% | 34.1 | 1.7 | 2.15* | 1.09 | -1.4
COc1ccc(C(=O)c2c(C)oc3ccc(O)c(CN4CCOCC4)c23)cc1 | 3.0% | -1.3 | -3.1 | 1.05 | 1.04 | -0.1
CCOc1ccc(N(C)S(=O)(=O)c2ccc3[nH]cc(C(=O)NCC4CCCO4)c(=O)c3c2)cc1 (configuration not stated) | 1.0% | 38.3 | -16.7 | 1.13 | 1.04 | 5.5
COc1ccc(-c2cn3cccnc3n2)cc1NC(=O)C1CC1 | 12.0% | 7.0 | -4.4 | 3.23* | 1.07 | -5.1
CC(=O)N1CCC2(CC1)CC(=O)c1cc(OCC(=O)NCc3ccco3)ccc1O2 | 6.0% | -10.8 | -7.5 | 3.39* | 1 | 1.4
COc1ccc2cc3cc(C(=O)NCCN4CCc5ccccc5C4)oc3nc2c1 | 6.0% | 11.8 | 4.8 | 5.11* | 1.08 | -1.8
CCN1CCN(CCCNC(=O)c2cc3cc4ccc(OC)cc4nc3o2)CC1 | 7.0% | -11.4 | 8.5 | 5.19* | 1.11 | 5.2
S=P(c1ccc(N2CCOCC2)cc1N1CCOCC1)(N1CCOCC1)N1CCOCC1 | 6.0% | 22.1 | -12.6 | 1.06 | 1.03 | -2.3
CCNC(=O)NC(=O)COC(=O)c1ccccc1SCC(=O)NC(=O)NCC | 12.0% | -7.7 | 4.3 | 2.13* | 1.05 | -12.9
CC(C)(C)c1csc(NC(=O)c2cccs2)n1 | 2.0% | -7.6 | -13.9 | 1.17 | 1.09 | -1.2
NC(=O)C(=O)O | . | . | . | . | . | -0.1
Cn1c2ccccc2c2c(C(=O)NCCCN3CCCC3=O)cn(C3CCCCC3)c(=O)c21 | 6.0% | 5.0 | 0.6 | 2.46* | 1.02 | -8.6
COC(=O)c1cnn2c(C(F)(F)F)cc(-c3ccc(F)cc3)nc12 | 12.0% | -6.0 | 6.9 | 3.29* | 1.08 | -0.7
SMILES | NADH coupling | MKP-1 inh | Cdc25B inh | Fluor 339 460 | Abs 340nm | Hsp90 block
CNS(=O)(=O)c1cccc(C(=O)OC2CCCCC2=O)c1 (configuration not stated) | 11.0% | 10.1 | -7.1 | 1.05 | 0.99 | -1.6
COc1ccc(C(=O)N(Cc2ccco2)C(C(=O)NC2CCCC2)c2ccc(O)cc2)cc1OC (configuration not stated) | 1.0% | -9.2 | -0.1 | 1.04 | 1 | -0.7
CCOc1cc(S(=O)(=O)N2CCC(Cc3ccccc3)CC2)c(OCC)cc1-n1cnnn1 | 2.0% | -1.4 | -29.6 | 1.44 | 1.01 | 0.1
CCCCc1cc(=O)oc2cc(C)cc(OCC(=O)O)c12 | 6.0% | 2.9 | -2.5 | 3.82* | 1.09 | -4.5
Cc1nc2nc(-c3ccco3)nn2c(C)c1Cl | 13.0% | -11.7 | -5.2 | 3.95* | 1.07 | -6.9
CCN(CCNC(=O)Nc1ccc(Cl)cc1)c1ccccc1 | 0.0% | -10.6 | 2.3 | 1.11 | 1.03 | 1.2
CCc1nnc(NC(=O)CSc2nnc(-c3ccccc3NC(=O)c3ccccc3)o2)s1 | 5.0% | 6.1 | -13.7 | 2.14* | 1.11 | 0.5
C[C@H](Cc1ccc(O)c(O)c1)[C@@H](C)Cc1ccc(O)c(O)c1 | . | . | . | . | . | 97.8*
COc1ccc2nc3oc(C(=O)NC4CCN(Cc5ccccc5)CC4)cc3cc2c1 | 15.0% | -0.1 | 10.6 | 3.41* | 1 | -0.7
CCOc1nc(-c2ccc(C)cc2)ccc1-c1noc(-c2cccnc2)n1 | 10.0% | 34.9 | -8.0 | 2.99* | 1.09 | -6.4
NC(=O)c1nsc(C(=O)N(CC(=O)NCc2ccc3c(c2)OCO3)C2CCCCC2)c1N | 6.0% | -3.6 | -9.6 | 2.86* | 1.08 | 0.8
CCC(=O)Nc1ccc(S(=O)(=O)Nc2cccc(C)c2)cc1OC | 5.0% | 4.9 | 0.2 | 1.11 | 1.02 | -6.6
O=c1oc2c(CN3CCOCC3)c(O)c(Cl)cc2c2c1CCCC2 | 11.0% | 29.5 | -10.4 | 3.8* | 1.14 | -1.1
COCc1cc(C)nc(Nc2ccc(C)c(C)c2)c1C#N | 2.0% | 12.6 | -4.5 | 1.47 | 1.05 | -1.4
COC(=O)c1c(NC(=O)c2ccc(Br)o2)sc(C)c1C | 8.0% | -12.5 | -15.9 | 1.86 | 1.04 | -1.8
CC(C)n1c(N2CCN(CC(=O)Nc3ccc4c(c3)OCCO4)CC2)nc2ccccc21 | 1.0% | 5.9 | -14.8 | 1.25 | 0.96 | -4.4
COc1cccc(CNc2nc3nc(C)c(Cl)c(C)n3n2)c1 | 3.0% | 0.1 | -6.6 | 2.32* | 1.04 | -5.6
O=C(Nc1ccc(Nc2ccccc2)cc1)c1ccco1 | 10.0% | -6.4 | 7.2 | 1.08 | 1.18 | 34.0
Clc1ccc(NC2=NCCCCC2)cc1 | 3.0% | -2.3 | 14.3 | 1.1 | 1.03 | 3.1
CCOC(=O)c1ccc(Nc2cc(C)nc(-c3ccccc3O)n2)cc1 | 5.0% | 7.2 | -0.1 | 1.43 | 1.12 | 8.0

High-throughput results deposited in PubChem BioAssay by several laboratories.
